An excerpt weighted towards active compounds, which were near 22% of everything screened.
Pf growth 48h = inhibits P. falciparum growth in the first generation, 48 h | Potency, µM (top dose mostly 28.7 µM), without a hit: top-dose activity change, negative = inhibition, hits mostly inhibitors | actives 5.9% (n = 310,000) | P. falciparum luciferase growth in erythrocytes, 48 h; further: potency means the concentration at half of the fitted maximal effect; on the % scale 0 is the no-effect control and ±100 the full control effect
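Firefly luciferase activity from engineered P. falciparum reports growth; inhibitors lower the luminescent signal. Cultures contained 2% hematocrit erythrocytes at 0.1% final parasitemia.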
LmPK inh = inhibitors of Leishmania mexicana pyruvate kinase; purified LmPK, Kinase-Glo ATP luminescence, 1 h; Potency, µM (highest dose often 57.5 µM), for the others: at the highest dose activity change, negative = inhibition, usual class: inhibitors; Q27686; AID 1721; actives 0.37% (n = 290,000); further: potency means the concentration at half of the fitted maximal effect; on the % scale 0 is the no-effect control and ±100 the full control effect
Target sequence (Q27686 whole entry, looked up): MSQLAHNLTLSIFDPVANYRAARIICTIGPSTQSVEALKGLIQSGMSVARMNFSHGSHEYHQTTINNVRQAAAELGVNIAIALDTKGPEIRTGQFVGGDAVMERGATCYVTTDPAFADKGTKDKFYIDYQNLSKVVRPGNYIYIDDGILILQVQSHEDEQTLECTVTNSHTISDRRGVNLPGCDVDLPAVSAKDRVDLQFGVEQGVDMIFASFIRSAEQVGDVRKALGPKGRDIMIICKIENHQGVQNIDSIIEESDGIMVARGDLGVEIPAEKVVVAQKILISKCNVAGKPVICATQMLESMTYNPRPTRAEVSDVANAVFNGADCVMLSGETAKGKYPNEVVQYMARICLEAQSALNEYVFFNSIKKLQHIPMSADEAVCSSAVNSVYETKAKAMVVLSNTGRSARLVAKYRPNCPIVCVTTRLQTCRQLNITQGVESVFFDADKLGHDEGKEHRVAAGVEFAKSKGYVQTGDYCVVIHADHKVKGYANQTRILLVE
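Screened at intermediate enzyme activity to detect both inhibitors and activators: LmPK at 0.1 nM, with a 0.5 nM enzyme column as activation reference. PEP 0.5 mM, ADP 0.1 mM; ATP detected by luminescence after 1 h.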
Shiga toxin inh = inhibitors of Shiga toxin in Vero cells. Vero cells, Shiga toxin protein synthesis inhibition reporter. actives 9.2% (n = 290,000). inhibition, % at 38.7 µM; in the data active means inhibition mostly above about 28%, no sharp cut-off; inactive means mostly below about 43%; further: 0% is about no effect
Pf growth 96h = P. falciparum growth inhibition at 96 hours | P. falciparum luciferase reporter growth, 96 h | Potency, µM (series often up to 28.7 µM), for inactives: at the highest dose activity change, negative = inhibition, actives largely listed as inhibitors | actives 6.9% (n = 320,000) | AID 504834; further: potency means the concentration at half of the fitted maximal effect; on the % scale 0 is the no-effect control and ±100 the full control effect
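Luminescence readout: decreased luciferase signal marks inhibited growth of reporter-expressing P. falciparum in infected red cells (2% hematocrit, 0.05% parasitemia final), exposed to compound two generations (96 h, 37 C, 5% CO2).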
CHX counter = counter-screen hit for Shiga toxin inhibitors, cycloheximide. actives 12% (n = 300,000). cell reporter, cycloheximide protein synthesis inhibition counterscreen. max response, %; in the data active means max response mostly above about 13%, no sharp cut-off; inactive means mostly below about 14%; further: read at 38.3 µM for the half of the compounds with a filed dose; 0% is about no effect
* hit, by the source's call; ? = inconclusive; / = no result shown. Unless noted, the call rests on the fitted dose curve; in most records, active means well fitted inhibition curve with a large enough effect; inconclusive means small, poorly fitted or top-dose-only effect, or another doubt; inactive means no such curve, though single readings can be large or run the other way.

SMILES	Pf growth 48h	LmPK inh	Shiga toxin inh	Pf growth 96h	CHX counter
CC1(C)CNC(=O)c2sc(NC(=O)c3ccccc3Cl)nc2C1	-19%	-2%	34	198%	17*
C=CCSc1nnc2c(n1)OC=Nc1ccccc1-2	0%	25µM*	22	4%	12
CCn1c(=O)cc(OCC(=O)NCc2cccs2)c2ccccc21	7%	0%	-18	35%	-6
N#CCCCCn1c(-c2cncs2)nc2ccccc21	1%	-1%	20	/	5
C=CCN(CC=C)CCOc1ccc2ccccc2c1	2%	1%	37	8%	21*
CCN1C(=O)[C@@H]2[C@@H](c3ccc(-c4ccc(C(C)=O)cc4)cc3)N3CCC[C@@]3(C(=O)OC)[C@@H]2C1=O	9.3µM*	/	/	?	/
CCOC(=O)c1ccc2c(c1)n(Cc1ccccc1)c(C)[n+]2CC	?	2%	-9	16%	-4
CN(C)c1ccc(/C=C(\C#N)C(=O)c2ccccc2)cc1	6%	?	41	4%	14*
O=C(CSc1ccccn1)N1CCN(c2cccc(Cl)c2)CC1	0%	8%	16	/	-2
Cc1ccccc1NC(=O)CN1C(=O)NC2(CCCCCCC2)C1=O	3%	/	/	57%	/
O=C1CN(S(=O)(=O)c2ccc([N+](=O)[O-])cc2)CC(=O)N1	41%	-2%	-8	12µM*	-4
O=C(CSc1ccccc1C(=O)NCc1ccccc1)NC1CCCCCCC1	-10%	1%	-1	?	-1
Cc1cc(S(=O)(=O)N2CCOCC2)ccc1OCC(=O)N1CCCC1	4%	2%	-11	3%	2
CN(C)C(=O)O/N=C(\N)COc1ccc(C(C)(C)C)cc1	6.6µM*	-3%	31	12µM*	30*
CCOC(=O)CSc1nc(C(C)C)nc2ccccc12	0%	2%	-2	13µM*	5
COc1cccc(-n2c(N)c(C(=O)Nc3c(C)n(C)n(-c4ccccc4)c3=O)c3nc4ccccc4nc32)c1	?	1%	-11	-23%	1
Cc1cc(C)n2nc(C(=O)Nc3ccc(S(=O)(=O)N4CCCCC4)cc3)nc2n1	?	-2%	-17	/	-2
CCNC(=S)NC1CC2CCCC(C1)N2CCc1ccccc1 (centres undefined)	?	-9%	-22	8.3µM*	0
Cc1ccc(C(=O)/C=C/Nc2ccc([N+](=O)[O-])cc2Br)cc1	112%	5%	77*	215%	67*
O=C1OC(c2ccc(F)cc2)=C/C1=C\c1ccc([N+](=O)[O-])o1	14%	21%	20	46%	13
CCOc1ccc(CCNC(=O)c2cccc(S(=O)(=O)N3CCCC3)c2)cc1OCC	12µM*	/	/	?	/
CC(NC(=O)c1cc(S(=O)(=O)N2CCOCC2)cn1C)c1ccccc1 (centres undefined)	15%	6%	-8	22%	-4
COc1cccc(/C=N/NC(=O)c2c(-c3ccccc3)noc2C)c1O	5.9µM*	3%	-8	?	-1
CC(=O)c1ccc2noc(-c3ccc(Cl)cc3)c2c1	-7%	8%	15	-2%	-3
CC(=O)Nc1ccc(S(=O)(=O)Nc2cc(C)cn(Cc3ccccc3)c2=O)cc1	-17%	-4%	-9	?	16
O=C(c1cccc(F)c1)N1CCN(C(=O)C2CC2)CC1	-3%	9%	-8	0.33µM*	-3
CC(CCc1ccccc1)NC(=O)COC(=O)C(CCC(N)=O)NC(=O)c1ccc(F)cc1 (centres undefined)	6%	/	/	9%	/
O=C(Nc1ccc(Cl)cc1)c1cccs1	39%	-4%	82*	15%	60*
CCCOCCN(C(=O)CCl)c1c(CC)cccc1CC	/	/	-5	/	1
